hcDAF-12 act: H. contortus DAF-12 activation, primary screen. HEK293 hcDAF-12 lit1-tk-luc reporter, luminescence; 0% DMSO, 100% Δ7-dafachronic acid. 1.4% of 370,000 active. activation, % at 6.8 µM;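 active = activation above the mean of all tested compounds plus 3 SD, cut at about 5.5% in these data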;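 also: 100% = response to 3 µM Δ7-dafachronic acid high control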
DAX1 inh-1: blocks DAX1 repression of SF-1 activated StAR promoter | HEK293T StAR-luciferase reporter, SF-1/DAX-1 repression relief | inhibition, % at 6.8 µM | 1.1% of 370,000 active | AID 652010;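 active = inhibition above the mean over all tested compounds plus 3 SD, cut at about 3.6% in these data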;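 also: 0% = DAX-1 cells with DMSO and 100% = cells lacking DAX-1 with DMSO; higher inhibition means more luminescence from relief of DAX-1 repression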
DAX1 inh-2: inhibitors of human orphan nuclear receptor DAX1 (NR0B1); inhibition, % at 6.75 µM; P51843; 0.99% of 340,000 active; AID 504766; HEK293 Gal4-DAX1 luciferase reporter, luminescence;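 active = inhibition above the mean over all tested compounds plus 3 SD, cut at about 4.2% in these data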;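 also: 0% = DAX1-transfected cells with DMSO and 100% = empty-vector control cells with DMSO; inhibition shows as a rise in luminescence from relieved DAX1 repression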
Target sequence (P51843 207-470 limits assumed): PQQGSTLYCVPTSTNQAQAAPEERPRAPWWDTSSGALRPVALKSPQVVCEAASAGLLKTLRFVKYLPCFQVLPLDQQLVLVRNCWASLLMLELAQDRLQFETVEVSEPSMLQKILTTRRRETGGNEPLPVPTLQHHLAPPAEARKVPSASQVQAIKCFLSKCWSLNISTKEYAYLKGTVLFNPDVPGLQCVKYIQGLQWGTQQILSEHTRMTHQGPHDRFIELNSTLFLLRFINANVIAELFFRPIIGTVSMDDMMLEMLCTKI
hgDAF12 agonist: hgDAF-12 agonism, primary luciferase screen | activation, % at 6.8 µM | 1.8% of 370,000 active | HEK293 GAL4-hgDAF12 UAS-luciferase reporter, agonist luminescence; normalized to butyrate control;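 active = activation above a cutoff set at the mean of all screened compounds plus 3 SD, cut at about 10% in these data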;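 also: 0% = DMSO wells and 100% = sodium butyrate wells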
SMARCA2 activ: SMARCA2 function activation, primary screen; MG213 cells, MMTV-luciferase reporter, dexamethasone, overnight; activation, % at 9.1 µM; 1% of 370,000 active; in the data active = activation above about 7.8%;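 also: 0% = vehicle wells and 100% = reference activator wells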
ssDAF-12 act: S. stercoralis DAF-12 activation, primary screen | AID 652126 | 1% of 370,000 active | activation, % at 6.8 µM | HEK293 ssDAF-12/GRIP1 lit1-tk-luc reporter, luminescence; % of 3 µM dafachronic acid response;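 active = activation above the mean over all tested compounds plus 3 SD, cut at about 0.9% in these data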;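 also: 0% = DMSO-only wells and 100% = 3 µM delta7-dafachronic acid wells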
DAX1 inh confirm: NR0B1 (human) inhibition, confirmation. AID 652134. shares compounds with DAX1 inh-1. HEK293T StAR-promoter luciferase reporter, SF-1/DAX-1 repression. inhibition, % at 6.8 µM. 87% of 2,400 active;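 active = inhibition above the average of every tested compound plus 3 SD, cut at about 3.8% in these data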;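 also: 0% = DAX-1 cells with DMSO and 100% = no DAX-1 control cells with DMSO; active compounds raise luminescence by relieving repression of the StAR reporter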
SF1 AF2mut Luc: counter-screen for DAX1 inhibitors: nonselective inhibitors with SF-1 AF2 mutant; shares compounds with DAX1 inh-1; HEK293 StAR-luciferase, luminescence; inhibition, % at 6.8 µM; 78% of 2,400 active; AID 652136;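 active = inhibition above the mean of all tested compounds plus 3 SD, cut at about 3% in these data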;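 also: 0% = DAX-1 transfected cells with DMSO and 100% = cells without DAX-1 with DMSO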
Numbers without * were called inactive; . = no result shown. Shown are actives, neighbours in structure and some others; about 4.8% of the full set was active somewhere.

SMILES	hcDAF-12 act	DAX1 inh-1	DAX1 inh-2	hgDAF12 agonist	SMARCA2 activ	ssDAF-12 act	DAX1 inh confirm	SF1 AF2mut Luc
CCOc1ccc(C(C)=O)cc1CN1c2ccc(S(N)(=O)=O)cc2CC1C (configuration not stated)	-0.8	-0.6	-0.4	-0.9	-4.8	-1.4	.	.
O=C(O)c1cc(/C=C/c2ccc(N3CCOCC3)cc2)nc2ccccc12	5.1	5.5*	-2.5	6.1	3.0	0.0	7.2*	2.2
Cc1ccnc(NC(=O)c2ccc(S(=O)(=O)N3CCC(C)CC3)cc2)c1	3.7	10.9*	2.2	11.0*	1.7	0.3	13.2*	7.6*
Cc1cccc(CN2CCN(C3CN(Cc4cn(Cc5cccc(C(F)(F)F)c5)nn4)S(=O)(=O)C3)CC2)c1 (configuration not stated)	-0.5	-3.0	.	-3.3	-5.4	-2.0	.	.
CCCN(CCC)c1ncnc2c1cnn2-c1ccc(OC)cc1	4.6	5.3*	0.6	10.2	-0.5	0.3	14.0*	3.1*
Cc1ccnc(NC(=O)c2cccc(S(=O)(=O)N3CCN(c4ccccc4)CC3)c2)c1	4.8	13.1*	-0.9	10.2	2.9	0.5	4.0*	2.8
COc1ccc(/C(C#N)=C/c2c(-c3ccc(Cl)cc3)nc3c(C)cccn23)cc1	-0.6	0.1	0.6	-0.3	-0.6	-1.2	.	.
Cc1cc(C)nc(NC(=O)c2cc3ccccc3o2)n1	0.2	0.1	0.8	3.0	-1.2	-1.0	.	.
CCOc1ccccc1CNC(=O)c1ccccc1NC(=O)C1=CSCCO1	-2.2	0.1	0.0	0.2	-1.4	-0.7	.	.
CCOc1cc(S(=O)(=O)N(CC)CC)ccc1F	-1.0	-0.9	0.6	-0.6	-1.3	-2.3	.	.
Clc1cccc(-c2nc3ccc(Br)cn3c2Cc2ccccc2)c1	1.4	6.7*	.	4.5	3.7	-0.6	4.6*	1.2
Cc1ccc(/C=N\NC(=O)Cn2nnc3ccccc32)o1	0.8	0.4	-0.4	-2.5	-4.5	-1.5	.	.
Cc1cccc(NS(=O)(=O)c2ccc(C(=O)NCC3(N4CCCCC4)CCCCC3)cc2)c1C	3.8	7.3*	0.6	1.6	0.2	-0.5	9.7*	6.6*
COc1ccc(N2C(=O)c3ccccc3NC23CCCCC3)cc1	2.8	4.5*	0.7	12.1*	4.9	0.3	13.0*	6.5*
Fc1cccc(F)c1CSc1nc2ccccc2[nH]1	4.5	5.1*	2.1	11.8*	2.4	0.5	16.0*	7.8*
CN(C)S(=O)(=O)c1ccc(C(=O)NCCOc2ccc(F)cc2)cc1	2.6	1.2	1.0	5.8	2.6	0.0	.	.
O=C(OCC(=O)N1CCCCCC1)c1ccccc1Br	5.7*	4.5*	1.6	11.7*	3.3	-0.1	10.1*	5.3*
O=C(CSc1nc(=O)n(CCCN2CCOCC2)c2c1CCC2)Nc1ccc(F)cc1F	0.7	1.0	-0.9	-1.4	-2.7	-0.4	.	.
COc1cc(C(=O)N2CCN(C(=O)C(Cc3cc(C)ccc3C)NC(C)=O)CC2)cc(OC)c1OC (configuration not stated)	-0.5	-0.6	0.7	3.2	2.2	-1.0	.	.
O=C(Cn1nnc(-c2ccc3c(c2)OCO3)n1)Nc1ccccc1C(=O)O	1.1	4.9*	0.4	3.0	0.4	-0.9	2.3	3.1*
O=C(NCc1ccc(Cl)cc1)c1ccc(OCC2CCCO2)cc1 (configuration not stated)	-0.5	-0.4	1.0	2.5	-1.0	-0.4	.	.
COc1ccc(CNc2ccc(-c3ccccc3OC)nn2)cc1	-2.2	-0.1	0.1	3.6	-1.4	-1.0	.	.
COC(=O)C1(C)Nc2ccccc2C(=O)N1c1ccccc1OC (configuration not stated)	-0.8	0.4	-0.9	1.1	-0.8	-0.2	.	.
N/C(=N\OC(=O)c1ccco1)c1ccc(Br)cc1	3.5	4.7*	1.8	9.8	1.9	0.7	7.2*	4.4*
Cc1ccc(NC(=O)CSc2ccc(S(=O)(=O)N3CCCC3)cn2)cc1F	-1.2	5.9*	0.5	-2.3	-3.3	-0.8	-4.5	0.1
SMILES	hcDAF-12 act	DAX1 inh-1	DAX1 inh-2	hgDAF12 agonist	SMARCA2 activ	ssDAF-12 act	DAX1 inh confirm	SF1 AF2mut Luc
Cc1c(OC(C)C(=O)NCCN2CCOCC2)ccc2c3c(c(=O)oc12)CCC3 (configuration not stated)	-0.3	1.7	0.7	0.1	-1.7	-0.8	.	.
CC1(C)NC(=O)N(CCOCCOc2c(Cl)cc(Cl)cc2Cl)C1=O	-1.5	0.4	1.1	-1.2	-2.7	-1.1	.	.
O=c1[nH]c(COc2ccc(Cl)cc2Cl)nc2ccccc12	-0.3	5.2*	0.5	7.2	4.0	-0.4	13.3*	6.8*
O=C1C(=Cc2cccn2-c2ccc(O)cc2)C(=O)c2ccccc21	1.2	0.1	0.2	-0.8	-0.8	-0.9	.	.
CC(C)(C)c1nnc(NC(=O)COc2ccc3c(c2)OCO3)s1	1.1	7.9*	1.0	3.2	3.8	0.0	9.1*	7.2*
S=C(Nc1ccccc1)Nc1ccc2cn[nH]c2c1	2.1	0.7	3.1	4.7	-2.9	0.0	.	.
Cc1c(Cl)c([N+](=O)[O-])nn1CC(=O)N1CCCC1	-0.6	-0.1	0.7	-1.5	1.4	-0.5	.	.
CCCCNC(=O)C[C@H]1C[C@@]2(C(=O)OC)C(=C[C@H](C3CCCC3)O[C@@H]2C)N(Cc2ccccc2)C1=O	-1.1	1.0	.	-2.1	3.0	-1.7	.	.
O=C(Nc1c2c(nn1-c1ccccc1)CSC2)c1ccc(N2C(=O)CCC2=O)cc1	0.0	0.5	-1.1	1.5	0.8	-1.5	.	.
COc1ccc2c(c1)-c1c(sn(-c3ccccc3)c1=S)C(C)(C)N2	-3.4	-1.0	0.2	-3.0	-3.2	-1.6	.	.
C=CCn1c(=N)n(CC(=O)c2ccc(OC)cc2)c2ccccc21	-2.8	1.4	1.9	5.3	-0.5	-1.4	.	.
Cc1cc(C)n(-c2ccc(C(=O)Nc3ccccn3)cc2)n1	4.5	4.7*	-0.1	12.3*	1.7	-0.1	11.1*	5.4*
Cc1nc2ccc(NC(=O)CS(=O)(=O)c3ccccc3)cc2s1	0.9	6.0*	0.7	6.9	1.0	0.1	5.6*	3.0*
COC(=O)c1ccc2c(c1)c(C#Cc1ccccc1)c(-c1ccccc1)n2C	1.8	4.7*	0.0	6.7	5.4	-1.0	1.8	1.8
CN(C)/N=C/c1c(O)ccc2ccccc12	0.1	-0.2	0.2	-1.9	-0.6	-1.0	.	.
O=C(NCCc1ccccn1)c1ccc2nc(Cc3ccccc3F)oc2c1	1.0	7.0*	2.1	8.5	1.3	0.1	6.9*	5.2*
